Many of the other results were omitted from the sample, so hits are more common in it than they were.
GPT2 inh: inhibitors of human GPT2 alanine aminotransferase; Q8TD30; AID 1671188; actives 0.25% (n = 100,000); Potency, µM (doses to about 57.7 µM), inactives show top-dose activity change, negative = inhibition, most hits filed as inhibitors; Recombinant GPT2, coupled pyruvate oxidase/HRP Amplex Red fluorescence; active means well fitted inhibition curve with a large enough effect; inconclusive means small, poorly fitted or top-dose-only effect; further: nearly all actives have a fitted effect of over 60% in size
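Inhibition is scored from Amplex Red fluorescence generated when pyruvate oxidase and HRP act on pyruvate released by GPT2. Reactions contain 10ng/uL enzyme, 250uM a-KG and 2mM L-alanine and run 30 min at room temperature.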
hNpr1 antagonist: antagonists of human natriuretic peptide receptor Npr1 | P16066 | HEK293 hNpr1 GloSensor cGMP, ANP-stimulated luminescence | Potency, µM (titrated, usually from 46.3 µM), without a hit: at the highest dose activity change, negative = inhibition, actives largely listed as inhibitors | actives 1.6% (n = 76,000) | AID 1347048; calls by dose curve; further: nearly all actives have a fitted effect of over 60% in size
Target sequence (P16066 whole entry, looked up): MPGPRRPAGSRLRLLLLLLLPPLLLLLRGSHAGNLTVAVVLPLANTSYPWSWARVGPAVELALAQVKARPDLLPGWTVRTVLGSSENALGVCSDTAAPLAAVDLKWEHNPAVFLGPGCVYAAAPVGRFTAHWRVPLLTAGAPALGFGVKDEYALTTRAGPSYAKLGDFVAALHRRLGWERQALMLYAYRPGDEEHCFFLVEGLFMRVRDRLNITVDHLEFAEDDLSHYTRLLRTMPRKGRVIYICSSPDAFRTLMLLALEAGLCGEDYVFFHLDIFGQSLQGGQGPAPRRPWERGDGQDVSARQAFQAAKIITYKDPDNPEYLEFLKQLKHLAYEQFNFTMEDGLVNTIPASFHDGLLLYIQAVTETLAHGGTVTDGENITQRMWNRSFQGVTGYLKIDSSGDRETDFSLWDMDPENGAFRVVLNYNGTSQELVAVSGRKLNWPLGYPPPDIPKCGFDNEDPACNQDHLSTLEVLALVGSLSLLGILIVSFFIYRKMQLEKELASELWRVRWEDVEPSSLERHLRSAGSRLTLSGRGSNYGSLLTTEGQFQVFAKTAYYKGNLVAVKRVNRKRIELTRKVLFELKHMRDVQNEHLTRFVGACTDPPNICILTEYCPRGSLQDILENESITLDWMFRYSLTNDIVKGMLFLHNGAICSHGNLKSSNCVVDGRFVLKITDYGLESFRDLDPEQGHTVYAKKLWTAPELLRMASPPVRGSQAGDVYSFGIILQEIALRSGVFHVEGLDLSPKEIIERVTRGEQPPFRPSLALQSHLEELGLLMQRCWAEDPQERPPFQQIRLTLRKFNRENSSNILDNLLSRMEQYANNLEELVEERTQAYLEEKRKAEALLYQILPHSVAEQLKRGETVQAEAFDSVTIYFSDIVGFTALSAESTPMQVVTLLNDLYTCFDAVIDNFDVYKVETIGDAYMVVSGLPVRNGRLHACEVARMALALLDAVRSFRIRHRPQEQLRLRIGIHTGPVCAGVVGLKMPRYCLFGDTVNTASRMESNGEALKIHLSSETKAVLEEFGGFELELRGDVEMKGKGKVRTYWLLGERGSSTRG
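Compound pre-incubated 30 min at room temperature on GloSensor-loaded HEK293 cells stably carrying hNpr1 and the pGS-40F cGMP biosensor. Stimulation uses hNppA at 0.1 nM final; luminescence is taken at baseline and 20 min post-agonist.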
The depositor's hits bear a star; i = inactive; ? = inconclusive; / = no result given; ! = not confirmed by another sample; [ ] = another dose, or the depositor's remark. On the % scale 0 is the no-effect control and ±100 the full control effect; potency means the concentration at half of the fitted maximal effect.

SMILES | GPT2 inh | hNpr1 antagonist
CC(C)C(=O)Nc1cc(-c2cccnc2)nn1-c1ccccc1 | i | /
COc1cccc(NC(=O)c2ccc3c(c2)NC(C)(COc2cccnc2)CO3)c1 (stereo not drawn) | -4%[88.5 µM] | 22µM*
O=C(NCc1ccccc1F)c1cc(-c2ccc(Cl)cc2Cl)c2nncn2n1 | i | /
C[S+](=O)([O-])CCn1ncc2cc(OCc3cccc(-c4ccc(F)cc4)c3)ccc21 | -32%[88.5 µM] | 25µM*
O=C(Cc1cccnc1)N1CCC2(CC1)CN(Cc1ccccc1)CC2CO (stereo not drawn) | 1% | -1%
COc1ccc(C(=O)N2CCC[C@H]2c2nc(-c3ccccc3)no2)cc1F | i | 4%
Cc1ccc(OCC(=O)N2CCCN(S(C)(=O)=O)c3ccccc32)cc1 | i | 2%
COc1ccccc1-c1cc(C(=O)N2CCN(c3ncccn3)CC2)nc2c1cnn2C | -9% | /
CN1N=C(N)c2cn([C@@H]3O[C@H](COP(=O)(O)O)[C@@H](O)[C@@H]3O)c3ncnc1c23 | 14µM* | /
O=C1CC2(CCN(Cc3ccc(F)cc3)CC2)Oc2ccccc21 | 2%[88.5 µM] | -1%[70.6 µM]
N#Cc1ccc(C(=O)N2CCC3(CC2)NC(=O)N(Cc2ccccc2Cl)C3=O)cc1 | -4% | -28%
c1ccc2ncc(CNC[C@H]3Cn4c(-c5ccc6c(c5)OCCO6)cnc4CO3)cc2c1 | ? | 35µM*
COCCOc1ccnc(-c2noc([C@@H]3CCCN3Cc3ccccc3)n2)c1 | 2%[88.5 µM] | 0%[70.6 µM]
Cc1ccc(CN2CCn3c(nn(-c4ccncc4)c3=O)C2)cc1 | 3%[88.5 µM] | 20µM*
Cc1nn(C)c2c1C(c1ccc(C(F)(F)F)cc1)C(C#N)=C(N)O2 (stereo not drawn) | 15µM*! | /
COc1ccccc1-c1cccc(CN2CCCC(C(=O)NCCCc3ccccc3)C2)c1 (stereo not drawn) | 1% | /
O=C(c1cc(Cl)ccc1F)N1CCCC(n2cc(-c3nc(-c4ccccc4)no3)nn2)C1 (stereo not drawn) | i | 16µM*
Cc1ccc(OCCC2CCN(C(=O)c3ccccc3F)C2)cc1 (stereo not drawn) | i | ?
CN(Cc1ccccc1)C(=O)c1cccc2c1CCN2C(=O)Nc1ccccc1 | 0% | 8.9µM*
O=c1cc(-c2ccccc2)oc2cc(O)c(O)c(O)c12 | i | /
COc1ccccc1CN1CC[C@@H]2OCC(=O)N(C(C)C)[C@H]2CC1 | -2%[88.5 µM] | -24%[70.6 µM]
O=C(Nc1cccc(-c2nnc3n2CCCC3)c1)c1cc(C2CC2)[nH]n1 | i | ?
COc1cc(OC)cc(C(=O)N2CCCC(n3cc(-c4nc(-c5ccccc5)no4)nn3)C2)c1 (stereo not drawn) | -4% | -10%
Cc1oc2c(c1C(=O)NCCCN1CCCCC1)CN(Cc1ccccc1)CC2 | i | -6%
COc1ccc(-c2ccc3c(c2)C(=O)N2CCN(C(=O)c4cccnc4)C[C@@H]2C(=O)N3)c(OC)c1 | 1% | -15%
SMILES | GPT2 inh | hNpr1 antagonist
CC(N)(Cc1ccc(O)c(O)c1)C(=O)O (stereo not drawn) | 8.9µM* | /
COCCOc1ccc2c(n1)CCN(C(=O)CCC1CCCC1)C2 | -3% | 11µM*
Cc1cc(C(=O)N2CC(Oc3ccc(-c4nc(-c5ccccc5)no4)cc3)C2)n(C)n1 | -25% | 5.6µM*
COc1cc(OC)cc(C(=O)N2CCC3(CC2)N=C(c2ccc(Cl)cc2)NO3)c1 | 3% | -26%
C[C@]12C=CC(=O)C=C1CC[C@@H]1C2=CC[C@]2(C)[C@@H](C(=O)CN3CCN(c4cc(N5CCCC5)nc(N5CCCC5)n4)CC3)CC[C@@H]12 | 0.71µM* | /
COc1ccc(S(=O)(=O)N2CCOC[C@H](Oc3cccnc3)C2)cc1 | i | -23%[70.6 µM]
Cc1ccc(C(=O)N2CCCN(c3cc(-c4ccc(Br)cc4)[nH]n3)CC2)cn1 | -17% | ?
CCN1CCN(CCNC(=O)c2cccc3c2CCN3C(=O)Nc2ccc(C)cc2)CC1 | -1% | ?
OC[C@@H]1CN(Cc2ccccc2)C[C@H]1c1nc(-c2ccncc2)no1 | 3% | ?
Nc1ncnc2c1ncn2[C@@H]1O[C@H](COP(=O)(O)CP(=O)(O)OP(=O)(O)O)[C@@H](O)[C@H]1O | -6% | /
O=C(c1cccc(F)c1)N1CCCC(n2cc(-c3nc(-c4ccccc4)no3)nn2)C1 (stereo not drawn) | -13% | ?
Fc1ccccc1Nc1nc(-c2ccccc2)no1 | ? | 4.5µM*
Cc1ccc(C)c(CNC(=O)C2(c3ccc(NS(C)(=O)=O)cc3)CCCCC2)c1 | 2% | -9%
O=C(c1ccc(C(F)(F)F)cc1)N1CCc2nc(C3CC3)nc(-c3ccc(Cl)cc3)c2CC1 | -12% | 2%
COc1cccc(CNC(=O)c2ccc(Cn3ccn4nc5c(c4c3=O)CCCC5)cc2)c1 | i | 0%
CN(C(=O)c1ccccc1F)C1CCCc2ccccc21 (stereo not drawn) | i | -9%[70.6 µM]
O=[S+]1([O-])NC2(CCN(Cc3ccc(F)cc3)C2)CNc2ccccc21 (stereo not drawn) | i | -5%
